From PubChem BioAssay (NCI)
About 83,000 compounds went through this panel and 20% of them were active in at least one assay; those are over-represented in the sample as a whole.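 A percent growth of 40 corresponds to 60% growth inhibition; 0 means no net growth; -100 means all cells died. Active threshold: below 10.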 A number with no mark means an inactive call. Calls of active or inactive are those of the source.

Legend:
Test in all cases: NCI-60 one-dose screen, 48 h (100 = growth as untreated, 0 = no growth, -100 = all killed)
Conditions in all cases: 10 µM
K-562 leukemia = tested on: K-562 leukemia
MDA-MB-231 breast = tested on: MDA-MB-231 breast
SF-268 CNS = tested on: SF-268 CNS
SF-295 CNS = tested on: SF-295 CNS
SF-539 CNS = tested on: SF-539 CNS
UACC-257 melanoma = tested on: UACC-257 melanoma
HCT-15 colon = tested on: HCT-15 colon
HT29 colon = tested on: HT29 colon
SNB-75 CNS = tested on: SNB-75 CNS
SNB-19 CNS = tested on: SNB-19 CNS
U251 CNS = tested on: U251 CNS
PC-3 prostate = tested on: PC-3 prostate
SK-MEL-5 melanoma = tested on: SK-MEL-5 melanoma
UACC-62 melanoma = tested on: UACC-62 melanoma
LOX IMVI melanoma = tested on: LOX IMVI melanoma
SK-MEL-28 melanoma = tested on: SK-MEL-28 melanoma
DU-145 prostate = tested on: DU-145 prostate
MALME-3M melanoma = tested on: MALME-3M melanoma
RXF 393 renal = tested on: RXF 393 renal
M14 melanoma = tested on: M14 melanoma

| SMILES | growth (K-562 leukemia) | growth (MDA-MB-231 breast) | growth (SF-268 CNS) [%] | growth (SF-295 CNS) | growth (SF-539 CNS) | growth (UACC-257 melanoma) | growth (HCT-15 colon) | growth (HT29 colon) | growth (SNB-75 CNS) | growth (SNB-19 CNS) [%] | growth (U251 CNS) | growth (PC-3 prostate) | growth (SK-MEL-5 melanoma) | growth (UACC-62 melanoma) | growth (LOX IMVI melanoma) | growth (SK-MEL-28 melanoma) | growth (DU-145 prostate) [%] | growth (MALME-3M melanoma) [%] | growth (RXF 393 renal) | growth (M14 melanoma) |
| --- | --- | --- | --- | --- | --- | --- | --- | --- | --- | --- | --- | --- | --- | --- | --- | --- | --- | --- | --- | --- |
| CCN(CC)CCN1c2nc3ccccc3cc2Sc2cc3ccccc3nc21 | -69.1% (active) | -0.0354% (active) | 12.2 | -49.2% (active) | -100% (active) | 8.34% (active) | 3.28% (active) | -92.3% (active) | -7.91% (active) | 36.4 | 5.23% (active) | -13.8% (active) | -68.1% (active) | -0.283% (active) | -100% (active) | -50.4% (active) |  |  |  |  |
| CC(=O)[C@@]12O[C@](C)(c3ccccc3)O[C@@H]1CC1C3CCC4=CC(=O)CC[C@]4(C)C3CC[C@@]12C (some centres not stated) |  | 94.4% | 77.4 | 44.4% | 91.6% | 73.2% | 71% | 69.6% | 79.5% | 85.3 | 72.3% | 31.1% | 55.1% | 63% | 72.3% | 99% | 97.1 | 85.2 | 88.9% |  |
| O=C(COc1cccc(/C=C2\CSc3ccc(Cl)cc3C2=O)c1)c1ccc(Cl)cc1 | 17.3% | 32% | 88.2 | 81.2% | 80.3% | 84.6% | 47.9% | 16.7% | 74.7% |  | 59.9% | 43.7% | 86.1% | 71.1% | 23.8% | 107% |  |  |  | 94.7% |
| CNC(=O)c1c(I)c(NC(C)=O)c(I)c(C(=O)O)c1I |  | 95.5% | 108 | 119% | 109% | 114% | 105% | 103% | 87.3% | 96.2 | 102% | 93% | 108% | 98.5% | 94.5% | 114% | 113 | 112 | 115% |  |
| c1ccc(/C(=N\Nc2ccc3ccccc3n2)c2ccccn2)cc1 | 8.58% (active) | 29.8% | 19.6 | -15.8% (active) | -12.4% (active) | 16% | 25.7% |  | -9.74% (active) | 26.1 | 7.94% (active) | 19.4% | -51.3% (active) | -49.5% (active) | -13.5% (active) | 20.5% |  |  |  | -41.8% (active) |
| O=C1c2c(c(=O)[nH]c3ccccc23)CCN1Cc1ccccc1 |  | 98.4% | 110 | 104% | 90.4% | 104% | 96.6% | 99.3% | 79.8% | 99.6 |  | 84.9% | 108% | 97.1% |  | 107% | 122 |  | 111% | 102% |
| C=C(NC(=O)C(=C)NC(=O)c1csc(C2=NC3c4csc(n4)C4NC(=O)c5csc(n5)C(C(C)(O)C(C)O)NC(=O)C5CSC(=N5)C(=CC)NC(=O)C(C(C)O)NC(=O)c5csc(n5)C3(CC2)NC(=O)C(C)NC(=O)C(=C)NC(=O)C(C)NC(=O)C(C(C)CC)NC2C=Cc3c(C(C)O)cc(nc3C2O)C(=O)OC4C)n1)C(N)=O (configuration not stated) |  | 9.76% (active) | 27.1 |  | 1.63% (active) | 26.4% | 36.9% | 3.8% (active) | 66.7% | 66.6 | 8.08% (active) | 63.7% | -5.61% (active) | -17% (active) | -7.87% (active) | -34.5% (active) | 65.5 | 26.9 | -41.3% (active) | 2.27% (active) |
| COc1ccccc1/C=N\N/C(N)=N\N=C\c1ccccc1OC | 2.34% (active) | 21.7% | 41.4 | 5.03% (active) | -35.5% (active) | 46.3% | 1.27% (active) | -1.01% (active) | 21.5% | 35.3 | 5.71% (active) | 29.3% | -30% (active) | 19.7% | 5.74% (active) |  |  |  |  | -3.67% (active) |
| Nc1cc(-c2ccc(Cl)cc2)nn1-c1nc2ccccc2nc1Cc1ccccc1 |  | 75.1% |  |  | 99.5% | 101% | 74.4% | 69.7% | 84.4% | 89.9 | 90.8% |  | 86.7% | 87.8% | 93.3% | 92.9% |  | 101 | 78.7% | 89.6% |
| CCOC(=O)/C(=C(\C)N)C1CC(=O)NC1=O (configuration not stated) | 83.6% | 112% | 108 | 101% | 105% | 101% | 103% | 105% | 95.1% | 101 |  | 92.1% | 97.9% | 103% | 95.7% | 98% |  | 111 | 102% | 97.2% |
| Cc1cc(Cl)ccc1Nc1nc(C(F)(F)F)ccc1C(=O)N/N=C/c1c(Cl)cccc1Cl | 7.36% (active) | -17.2% (active) | 12.8 | -37.7% (active) | 5.69% (active) | 13.1% | 9.11% (active) | 3.29% (active) | -16.4% (active) | 13.5 | -1.74% (active) | -13.7% (active) | -85.4% (active) | -12.9% (active) | 10% | 24.7% |  |  |  | 7.93% (active) |
| COc1ccc(C(=O)COc2cccc(/C=C3\Cc4ccccc4C3=O)c2)cc1 | 80.5% | 66.5% | 77.2 | 87.1% | 75.9% | 83.5% | 85.6% | 82.1% | 46.8% |  | 82.6% | 82% | 67.3% | 61.3% | 90.3% | 103% |  |  |  | 81.2% |
| CN(C)c1ccc(/C=N/NC(=O)c2ccccc2Nc2cccc(C(F)(F)F)c2)cc1 | 77.8% | 70.9% | 93.7 | 111% | 105% | 101% | 78.2% | 97.2% | 94.4% | 92.7 | 81.1% | 76.1% | 81.8% | 86.3% | 65.3% | 91.2% |  |  |  | 105% |
| O=C(N/N=C/c1ccc(Cl)cc1)c1ccccc1Nc1cccc(C(F)(F)F)c1 | 59.9% | 74.5% | 84.6 | 86.8% | 48.9% | 96.9% | 79.1% | 75.8% | 78.7% | 88.4 | 72% | 71.6% | 34% | 76.4% | 83.7% | 79.8% |  |  |  | 91.5% |
| Cc1cc(=O)n2nnc3cc(Cl)c(Cl)cc3n12 |  | 107% | 101 | 111% | 108% | 102% | 103% | 106% | 95.6% | 110 | 94.8% | 94.4% | 110% | 106% | 87.3% | 105% | 105 |  | 91.9% |  |
| CCC(=O)OC1CCC2C3CCC(=O)OC3C(C)(CCC(=O)O)CC12C (configuration not stated) | 2.12% (active) | 19.6% | 50.1 | -18.6% (active) | 5.18% (active) | 55.7% | 24.2% | 4.42% (active) | -1.91% (active) | 62.8 | 28.3% | 31.4% | -83.5% (active) | 45.9% | 30.9% | 59.8% |  |  |  | 25.8% |
| O=C(N/N=C/c1c(Cl)cccc1Cl)c1ccccc1Nc1cccc(C(F)(F)F)c1 | 77.2% | 83.2% | 95.5 | 61.5% | 75% | 102% | 88.5% | 103% | 105% | 97 | 89.9% | 89.9% | 72.9% | 87.1% | 76.3% | 99.5% |  |  |  | 99.4% |
| CC(C)[N+]1(C)C2CC[C@@H]1CC(OC(=O)C(CO)c1ccccc1)C2 (some centres not stated) |  | 98.8% |  |  |  | 96.9% | 107% |  |  |  |  | 92.4% | 95.6% | 108% | 94.5% | 122% | 117 | 103 | 120% | 110% |
